ClpP mod: qHTS Assay for Activators of ClpP; purified B. subtilis ClpP, FRET peptide cleavage, 20 min; AID 651965, 2013; Potency, µM (highest dose often 57.5 µM), for the others: at the highest dose activity change, negative = active; 340,000 tested, 1.9% active; active = well fitted falling curve with a large enough effect; inconclusive = small, poorly fitted or top-dose-only effect; inactive = no such curve, though single readings can be large or run the other way; also: potency is read from the fitted curve at half-maximal effect; the source files actives as falling curves though it sought activators and does not explain the sign; nearly all actives have a fitted effect of over 65% in size
Target sequence (P80244 whole entry, looked up): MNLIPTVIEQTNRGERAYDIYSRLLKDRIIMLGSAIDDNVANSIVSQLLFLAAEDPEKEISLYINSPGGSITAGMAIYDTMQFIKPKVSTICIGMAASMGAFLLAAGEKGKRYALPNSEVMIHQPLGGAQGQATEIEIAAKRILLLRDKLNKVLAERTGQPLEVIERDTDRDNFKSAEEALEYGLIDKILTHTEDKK
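FRET quenching reversal measured ClpP activation: 10 microg/mL B. subtilis ClpP at pH 8 with the FRET-FV decapeptide, read at 430 nm after 320 nm excitation. The 20-min minus 0-min signal was scaled between DMSO/no-enzyme wells and ADEP (5.8 microM final).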
Nrf2 inh: Nrf2 qHTS screen for inhibitors; Potency, µM (top dose mostly 46 µM), without a hit: at the highest dose activity change, negative = inhibition, actives largely listed as inhibitors; A549 ARE-Fluc reporter, luciferase luminescence, 18-24 h; 360,000 tested, 2.1% active; also: potency is read from the fitted curve at half-maximal effect; % is scaled to controls: 0 for no effect and ±100 for the full control effect; nearly all actives have a fitted effect of over 60% in size
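In this cell-based qHTS, ARE-driven firefly luciferase in A549 cells reports Nrf2 activity; the luminescent signal after BugLite lysis is the measured value, with a prior CellTiter-Fluor read for cell health.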
A549 tox: Nrf2 qHTS screen for inhibitors: counterscreen for cytotoxicity | Potency, µM (titrated, usually from 46 µM), inactives show at the top dose activity change, negative = cytotoxicity, hits mostly inhibitors | A549 ARE-Fluc cells, CellTiter-Fluor viability, 18-24 h | 390,000 tested, 0.16% active | AID 504648, 2011; also: potency is read from the fitted curve at half-maximal effect; % is scaled to controls: 0 for no effect and ±100 for the full control effect
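A549 ARE_Fluc cells in 5% FBS OPTI-MEM were exposed to compounds in concentration-response for 18-24 h at 37 deg C. Viability was read by CellTiter-Fluor fluorescence (Ex 405/Em 525) after 30 min, before the luciferase read.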
p53 reactivation: qHTS assay for re-activators of p53 using a Luc reporter; H1299 p53-A138V BP100-luciferase reporter, luminescence, 24 h; AID 504706, 2011; Potency, µM (series often up to 92.2 µM), for inactives: at the highest dose activity change, positive = activation, most hits filed as activators; 320,000 tested, 0.063% active; also: potency is read from the fitted curve at half-maximal effect; % of control where 0% means no effect; nearly all actives have a fitted effect of over 45% in size
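H1299 (p53-null), stable ts p53-A138V + BP100-Luc; 1000 cells/well, Opti-MEM/10% FBS; cpd 4 pt, 1:5; 24 h, 37 deg C, 5% CO2; detection reagent 10 min RT; luminescence.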
miR-21 reporter: qHTS Assay for Modulators of miRNAs and/orActivators of miR-21; HeLa miR-21 FLuc reporter, luciferase, 48 h; Potency, µM (series often up to 38.3 µM), for the others: at the top dose activity change, positive = activation, actives largely listed as activators; 340,000 tested, under 10 active;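 also: % of control where 0% means no effect; miR-21 action dims this reporter so a rising signal means less miR-21 action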
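Luminescence from a firefly luciferase reporter carrying a miR-21 binding site downstream, stably expressed under a CMV promoter in HeLa cells that make miR-21 endogenously, reports miRNA modulation after 48 h compound exposure up to approximately 40uM final.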
Nrf2 ARE act: qHTS of Nrf2 Activators | 410,000 tested, 0.31% active | AREc32 ARE-luciferase reporter (MCF7-derived line), luminescence, 24 h | Potency, µM (highest dose often 46.1 µM), for inactives: at the highest dose activation, actives largely listed as activators; also: potency is read from the fitted curve at half-maximal effect; % of control where 0% means no effect; nearly all actives have a fitted effect of over 65% in size
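Nrf2 activation is followed as ARE-luciferase induction in the AREc32 line after one day of compound treatment; luminescence is read with Steady-Glo.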
* marks the source's active call; other numbers are inactive results; ? = inconclusive; . = no result given; [ ] = remark or other dose. In the library only some 3.7% were active in any assay of this set; here they are far more common. Unless noted, calls follow the shape of the dose curve; as a rule, active = well fitted curve in the direction sought with a large enough effect; inconclusive = small, poorly fitted or top-dose-only effect, or another doubt; inactive = no such curve, though single readings can be large; an effect the other way counts as inactive or inconclusive.

SMILES | ClpP mod | Nrf2 inh | A549 tox | p53 reactivation | miR-21 reporter | Nrf2 ARE act
NS(=O)(=O)c1ccc(NC(=O)COC(=O)C2(c3ccccc3F)CCCC2)cc1 | 25µM* | 21µM* | ? | -4% | 11% | 0%
Cc1cc(N2CCCCC2)nc2ccc(NC(=O)c3cccc(F)c3)cc12 | -5% | 0%[9.27 µM] | -15% | . | 12% | 0%
Cc1ccc(NC(=O)CCCSc2nc3ccccc3[nH]2)cc1 | . | -8% | -5% | -2% | -1% | 3%
Cc1cccc(Oc2cc([N+](=O)[O-])cc3c2C(=O)Nc2ccccc2O3)c1 | 3% | 16µM* | -13% | 29% | -6% | 7%
CCC(CC)C(=O)N1CC(=O)Nc2ccc(C)cc2C1c1ccccc1 (stereo not given) | -1% | -13% | -2% | -4% | -1% | 0%
O=C(OCc1nnc(-c2ccccc2)o1)c1ccc(CO)cc1 | -1% | -2% | 12% | 6% | -4% | 0%
CCOc1cccc2sc(N3CCN(C(=O)c4ccc5ncsc5c4)CC3)nc12 | 22µM* | -7% | 4% | -2% | . | 0%
COc1ccc(/C=C/C(=O)O)cc1S(=O)(=O)NCc1ccco1 | -3% | -12% | 1% | -2% | 0% | 0%
Cc1ccccc1-c1nc(C(=O)NCC2CCCO2)cc2c1[nH]c1ccccc12 (stereo not given) | 4% | 23µM* | -10% | -2% | 25% | 3%
COc1ccc2c(C)c(CC(=O)N3CCN(C(=O)C4COc5ccccc5O4)CC3)c(=O)oc2c1 (stereo not given) | 4% | 23µM* | 13% | -8% | 8% | 0%
COC(=O)c1sc(NC(=S)NC(=O)c2ccc(F)cc2)nc1C | . | . | . | 4% | -7% | .
CCC[N+](C)(C)c1ccc(/C=C/c2ccnc3ccccc23)cc1 | 1% | . | . | . | . | .
COC(=O)c1sccc1S(=O)(=O)N(CC(=O)Nc1cccc(C)c1C)c1ccc(C)c(C)c1 | 1% | ? | -5% | . | 12% | 0%
CCN1C(=O)/C(=C\c2ccco2)C(C(=O)OC)=C1C | 0% | -12% | -5% | 12% | 1% | 10µM*
CCn1c(SCC(=O)Nc2ccccc2)nc2c([nH]c3ccccc32)c1=O | 11% | . | -1% | . | -22% | 6%
Cc1c(C(=O)N2CCC2)oc2c(F)cccc12 | 13µM* | 1% | -15% | -2% | . | 2%
CC(C)CNc1oc(-c2ccco2)nc1C#N | 18µM* | -17% | 9% | -4% | -24% | ?
CCOC(=O)c1cccc(NC(=O)c2sc3nc[nH]c(=O)c3c2C)c1 | -2% | . | 2% | . | -35% | 5%
COc1ccccc1Nc1cc2ccccc2c(=O)[nH]1 | . | 99% | ? | . | . | .
O=C1C[C@H](c2ccc(-c3ccccc3)cc2)N1S(=O)(=O)c1ccccc1[N+](=O)[O-] | . | 7% | 2% | . | . | .
O=C(c1nc2nc(-c3ccccc3)cc(C(F)(F)F)n2n1)N1CCOCC1 | 28µM* | -1% | -8% | -8% | -2% | 3%
Cc1nn(C)c(C)c1NS(=O)(=O)c1ccc(N2CCCC2=O)cc1 | . | 15µM* | -14% | 3% | 22% | 0%
O=C(c1ccc(=O)oc1)N1CCOCC1 | 32µM* | 4% | 5% | -4% | -2% | 0%
COc1ccc(CCNC(=O)c2ccc3c(c2)c(C)c(C)n3Cc2ccc(F)cc2)c(OC)c1OC | 25µM* | -22% | 0% | . | 0% | 0%
CN1CC(=O)N(CC(=O)Nc2ccc(OC(F)(F)F)cc2)c2ccccc2C1=O | 0% | . | 2% | . | -3% | 3%
SMILES | ClpP mod | Nrf2 inh | A549 tox | p53 reactivation | miR-21 reporter | Nrf2 ARE act
Cn1c(N2CCN(S(=O)(=O)c3ccc(F)cc3)CC2)nc2ccccc21 | . | ? | -3% | -4% | -4% | 0%
CC(C)N1CC=C2C(C#N)=C(N)C(C#N)(C#N)C(c3ccccc3)C2C1 (stereo not given) | ? | ? | -16% | -1% | -5% | 0%
COCc1c(Br)c(C)[nH]c(=O)c1C#N | 14µM* | -11% | -1% | -9% | -7% | 0%
CCCC(=O)N1CC(=O)Nc2ccc(C)cc2C1c1ccccc1 (stereo not given) | 18µM* | -6% | -2% | -7% | -7% | -1%
Cc1ccc(CCNC(=O)c2c[nH]c3ccc(S(=O)(=O)Nc4cccc(C(F)(F)F)c4)cc3c2=O)cc1 | -11% | . | 0% | . | 8% | -1%
COC(=O)Cn1c(=NC(=O)c2ccc(S(=O)(=O)N3CCc4ccccc4C3)cc2)sc2cc(OC)ccc21 | -23% | 10% | 2% | -2% | 3% | 0%
COc1ccc(-n2c(=S)[nH]c3cc(C(=O)Nc4ccc(C)c(F)c4)ccc3c2=O)c(OC)c1 | . | 23µM* | -10% | -1% | ? | 1%
COc1ccc(N2CCN(C(=O)CSc3ncccc3-c3nc4ccccc4[nH]3)CC2)cc1 | 25µM* | . | ? | ? | -7% | 3%
COc1ccc(NC(=O)CSc2nc3sc(C)cc3c(=O)n2C)c(OC)c1 | 1% | 18µM* | -11% | -4% | 4% | -1%
COc1ccc(C2Nc3ccccc3C(=O)N2CCc2ccc(Cl)cc2Cl)cc1COc1ccc(NC(C)=O)cc1 (stereo not given) | . | -16% | 6% | . | . | .
COCc1cc(C)nc(N2CCNCC2)c1C#N | 16µM* | -11% | 1% | -2% | -4% | -1%
O=C(CSc1nc2ccccc2c(=O)[nH]1)Nc1ccc([N+](=O)[O-])cc1 | 0% | 16µM* | -6% | -6% | . | -1%
COc1cccc(-n2nnc(S(=O)(=O)c3ccc(C)cc3)c2N)c1 | -1% | 5% | 13% | -7% | 1% | 0%
